Structures are written as SMILES.

A short description of this experiment: probe aNog binding to arrayed compounds – biochemical, biotinylated probe, 635/667 nm fluorescence, primary screen (AID 1115).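 Further: probe is biotinylated aNog protein used at 0.15 µg/mL for 1 h at 4 C; z-score combines 667 nm fluorescence of each spot with its signal to noise.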 The following applies: small-molecule microarray, higher = more signal.
For `NC(=O)NCC#Cc1ccc2c(c1)[C@]1(C(=O)N2)[C@H](C(=O)Nc2nc3ccccc3s2)[C@H]2C(=O)O[C@H](c3ccccc3)[C@H](c3ccccc3)N2[C@@H]1c1ccc(OCCO)cc1`, the composite z-score was -0.464.

Take `CC(C)C(=C=CC[C@@H](O)c1ccccc1OCCO)C[C@@H](O)c1cc(Cl)cc(Cl)c1O`: the composite z-score was found to be 0.432.

On to `COC(=O)[C@@H]1N=C(c2ccc(OCCCO)cc2)O[C@@H]1c1ccccc1CN=[N+]=[N-]`, for which the composite z-score is 1.29.

`COc1cc2c(cc1O)C(C1CC1)N(Cc1ccc([N+](=O)[O-])o1)CC2` (configuration not stated) registered a composite z-score of 1.73.

`COc1ccc(NN2C(C(O)c3cc(C(F)(F)F)cc(C(F)(F)F)c3)C=CC3C(=O)N(C4CCCCC4)C(=O)C32)cc1` (configuration not stated): the composite z-score was 1.82.

`C=CCC(OC(C)=O)[C@@H]1[C@@H](N(Cc2ccc(-c3ccccc3)cc2)C(=O)c2ccc(-c3ccccc3)cc2)c2cc(OCCCO)ccc2N1C(=O)c1ccc2ccccc2n1` (some centres not stated) gave a composite z-score of -0.335.

On to `O=C(NCC(F)(F)F)[C@@H]1c2ccccc2C(=O)N(CC23CC4CC(CC(C4)C2)C3)[C@H]1c1ccc(CO)cc1`, for which the composite z-score is -0.222.

These data come from PubChem BioAssay.
